The values that follow come from PubChem BioAssay (NCI).

Assay [1] is described as follows: NCI Yeast Anticancer Drug Screen. Data for the rad50 strain (AID 155).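 Also: 0% = growth of vehicle-only cultures of the same strain.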 The conditions noted are these: S. cerevisiae rad50 strain growth inhibition; at 50.0 µM; active compounds read high. The method, boiled down:
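A DNA repair-deficient yeast mutant serves as the test organism; compound-induced growth inhibition is calculated against vehicle-treated cells.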

Assay [2] can be described thus: NCI Yeast Anticancer Drug Screen. Data for the mec2-1 strain (AID 157). The note with it: S. cerevisiae mec2-1 strain, at 50.0 µM, active compounds read high. The method, boiled down:
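Using mec2-1 yeast: add compound, measure growth, express inhibition versus vehicle-treated cultures.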

Assay [3] can be described thus: NCI Yeast Anticancer Drug Screen. Data for the sgs1 mgt1 strain (AID 161).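 Also: 0% = growth of cultures given vehicle only.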 The conditions noted are these: S. cerevisiae sgs1 mgt1 strain, at 50.0 µM, active compounds read high. The method, boiled down: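 Percent growth inhibition was derived by comparing compound-exposed mutant yeast with vehicle-exposed cultures. The strain carries alterations in DNA damage repair.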

Assay [4] in a line: NCI Yeast Anticancer Drug Screen. Data for the cln2 rad14 strain (AID 165).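 Also: 0% = growth equal to vehicle treated cultures.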 The note with it: S. cerevisiae cln2 rad14 strain, at 50.0 µM, active compounds read high. The method in brief: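 Yeast strain cln2 rad14, bearing defects in cell cycle control and DNA repair, serves as the test system; values reflect growth inhibition compared with vehicle.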
The nature of assay [5]: NCI Yeast Anticancer Drug Screen. Data for the bub3 strain (AID 167). The note with it: S. cerevisiae bub3 mutant strain, at 50.0 µM, active compounds read high. The method in brief: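 Inhibition values come from growth of compound-treated mutant yeast normalised to vehicle-treated controls.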
Assay [6] can be described thus: NCI Yeast Anticancer Drug Screen. Data for the mlh1 rad18 strain (AID 175). The conditions noted are these: S. cerevisiae mlh1 rad18 strain growth inhibition; at 50.0 µM; active compounds read high. The method in brief: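 Steps: expose repair-defective yeast to compound; measure growth; express inhibition against vehicle-treated controls.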

About 79,000 compounds went through this panel and 15% of them were active in at least one assay; those are over-represented in the sample as a whole. A number with no mark means an inactive call. Calls of active or inactive are those of the source. Rule as the data show it: active = growth inhibition above about 70%; inactive = the rest.

As to `O=C(CC(=O)c1ccccc1)Nc1cccnc1`, the growth inhibition in assay [1] was -21.2%; in assay [2], 8.9%; in assay [3] it was -0.3%; in assay [4] it was -21.2%; in assay [5], -1.8%; in assay [6], -6.95%.
Consider `CC1=C(C)C(=O)c2c(OC(=O)c3ccccc3)ccc(OC(=O)c3ccccc3)c2C1=O`, for which the growth inhibition in assay [1] is -18.8%; in assay [2] it was 7.7%; in assay [3], 19.3%; in assay [4], -18.7%; in assay [5] it was -1.2%; in assay [6], -13.8%.
Regarding `O=C(O)CC(=O)C(C(=O)O)C(CCc1ccccc1)C(C(=O)O)C(=O)CC(=O)O` (stereo unspecified), the growth inhibition in assay [1] is -21.2%; in assay [2], -13.6%; in assay [3], -19.7%; in assay [4], 10.2%; in assay [5] it was -2.75%; in assay [6], -11.4%.
As to `CNc1ncnc2[nH]cc([N+](=O)[O-])c12`, the growth inhibition is 6.45% in assay [1]; 1.95% in assay [2]; 10.1% in assay [3]; 9.05% in assay [4]; 3.9% in assay [5]; 33.6% in assay [6].
For `O=c1[nH]c2ccccc2c(O)c1-c1ccccc1`, the growth inhibition in assay [1] is 6.95%; in assay [2], 0.8%; in assay [3], -17%; in assay [4], -8.6%; in assay [5] it was -22.5%; in assay [6], 0.65%.
As to `COc1ccc2c(c1)C1CCCCC1SCC2=O` (stereo unspecified), the growth inhibition in assay [1] was 1%; in assay [2], 7.4%; in assay [3] it was -1.9%; in assay [4], -10.9%; in assay [5], 15.8%; in assay [6] it was -15.3%.
Consider `CCSC(SCC)C(NC(C)=O)C(OC(C)=O)C(OC(C)=O)C(COC(C)=O)OC(C)=O` (stereo unspecified), for which the growth inhibition in assay [1] was 23.4%; in assay [2] it was -3.25%; in assay [3], -0.2%; in assay [4], 8.25%; in assay [5] it was -2.7%; in assay [6], 10.6%.
As for `CCOC(=O)c1ccc(-n2nc(C)cc(Cl)c2=O)cc1`, the growth inhibition in assay [1] was 1.3%; in assay [2], -11.2%; in assay [3], 10.8%; in assay [4], -43%; in assay [5], 20.4%; in assay [6] it was -4.8%.
`CCOC(=O)/C(C#N)=C\C1(C)CCC(C)=CO1` (stereo unspecified): the growth inhibition is -1.8% in assay [1]; -8.65% in assay [2]; -7.9% in assay [3]; -31.6% in assay [4]; -4.85% in assay [5]; -3.25% in assay [6].
In the case of `CC(Cc1cccc2ccccc12)(C(=O)O)C(=O)O`, the growth inhibition in assay [1] is 7.15%; in assay [2], -4.1%; in assay [3] it was 11.5%; in assay [4], -14.2%; in assay [5], -7.5%; in assay [6] it was 0.05%.
As for `CC(C)N(C(=O)C12C3C4C1C1C2C3C41C(=O)C(C)(C)C)C(C)C` (stereo unspecified), the growth inhibition in assay [1] is 43%; in assay [2] it was 28.9%; in assay [3], 52%; in assay [4], 61%; in assay [5], 41%; in assay [6], 50.8%.
As for `Fc1ccc(/C=C/c2ccc(/C=C/c3ccc(F)cc3)nn2)cc1`, the growth inhibition is 18.4% in assay [1]; -4.2% in assay [2]; 7.8% in assay [3]; -13.1% in assay [4]; 5.15% in assay [5]; -1.5% in assay [6].
As to `CCOC(=O)SC1=NC(C)=CC(C)(C)S1`, the growth inhibition was 2.4% in assay [1]; 6.55% in assay [2]; 18.6% in assay [3]; -10.9% in assay [4]; -3.7% in assay [5]; -4.7% in assay [6].
As to `CCCCCCCCNC(C(=O)c1ccc(Cl)cc1)c1ccc(Cl)cc1` (stereo unspecified), the growth inhibition in assay [1] was 8.05%; in assay [2], 17.4%; in assay [3], 21.6%; in assay [4], -18.3%; in assay [5] it was -8%; in assay [6], 25.8%.
Turning to `COc1ccc(OC)c2nc3c(C(=O)NCCN(C)C)cccc3nc12`, the growth inhibition in assay [1] is -15.7%; in assay [2], -25.5%; in assay [3], -55.7%; in assay [4], -35.2%; in assay [5], -31.4%; in assay [6] it was -68.1%.
As for `CC(C)CC(CN(C)C)C(=O)/C=C/c1ccccc1` (stereo unspecified), the growth inhibition in assay [1] was 18.2%; in assay [2], -2.25%; in assay [3], 19.4%; in assay [4], -6.95%; in assay [5] it was 11.8%; in assay [6], 22.1%.
As to `CC(C)N(CCn1c2c3ccccc3ccc2c2oc(=O)c3ccccc3c21)C(C)C`, the growth inhibition was 13.8% in assay [1]; -23.7% in assay [2]; -2.8% in assay [3]; 12% in assay [4]; -2.95% in assay [5]; -8% in assay [6].
With `CCN(CC)CCC(C(=O)O)(c1ccccc1)C1(O)CCCC1` (stereo unspecified), the growth inhibition in assay [1] was -7.5%; in assay [2], -13.3%; in assay [3] it was -7.9%; in assay [4] it was -26.8%; in assay [5], 7.1%; in assay [6], -25.9%.
For `CC1(O)OC(=O)c2ccc3ccccc3c21` (stereo unspecified), the growth inhibition in assay [1] was -11.4%; in assay [2] it was -19.9%; in assay [3], -9.35%; in assay [4], 14.9%; in assay [5] it was -20.8%; in assay [6], 11%.
On to `Cc1ccccc1NC(=O)NC(Oc1ccccc1)(C(F)(F)F)C(F)(F)F`, for which the growth inhibition in assay [1] is -6.95%; in assay [2] it was -21.8%; in assay [3], -50.9%; in assay [4] it was 15.6%; in assay [5] it was -32.8%; in assay [6], -29.1%.
`CC(O)c1cccc(NC(=O)Nc2ccc(Cl)c(Cl)c2)c1` (stereo unspecified): the growth inhibition in assay [1] was 12%; in assay [2] it was 83.4% (active); in assay [3], 70%; in assay [4], 1.15%; in assay [5] it was 43.8%; in assay [6], 54.5%.
For the molecule `CCOC(=O)c1c(C(=O)OC)nc2n1-c1ccccc1OC2`, the growth inhibition in assay [1] is -16.2%; in assay [2] it was -36.1%; in assay [3], -14.4%; in assay [4] it was -17.8%; in assay [5], -17.4%; in assay [6] it was -0.7%.
On to `O=c1c2ccccc2c2ccccc2n1C(c1ccccc1)c1ccccc1`, for which the growth inhibition in assay [1] was -43%; in assay [2], -4.9%; in assay [3] it was 3.25%; in assay [4] it was -12.6%; in assay [5], -11.5%; in assay [6], -2%.
In the case of `Cc1ccccc1-c1ccccc1`, the growth inhibition in assay [1] is 14.8%; in assay [2], 1.3%; in assay [3], -17.7%; in assay [4] it was -45.8%; in assay [5], -5.8%; in assay [6], 17.6%.
For `O=Nc1c(O)[nH]c2c(Cl)cccc12`, the growth inhibition in assay [1] was 0.1%; in assay [2], -10.2%; in assay [3], -15.2%; in assay [4] it was -20.4%; in assay [5], -18.2%; in assay [6] it was -5.25%.
Regarding `CCOC(=O)/C=C/SCC(N)C(=O)OCC` (stereo unspecified), the growth inhibition in assay [1] is -14.4%; in assay [2], -1.45%; in assay [3], -12.9%; in assay [4] it was 19.6%; in assay [5], -5.55%; in assay [6], -4.55%.
For `Cc1nc2ccccc2c(Br)c1Br`, the growth inhibition in assay [1] was 14.5%; in assay [2], 7.35%; in assay [3], 3.55%; in assay [4] it was 11.2%; in assay [5], -4.05%; in assay [6], 6.5%.
For the molecule `Cc1cccc(C(C)C)c1NC(=O)C(=O)C(C#N)c1ccc(CC#N)cc1` (stereo unspecified), the growth inhibition in assay [1] is -27.9%; in assay [2], 2.4%; in assay [3], 17.9%; in assay [4], -40%; in assay [5] it was 1.55%; in assay [6], 14.2%.
In the case of `Ic1ccc(-n2cccc2)cc1`, the growth inhibition in assay [1] is 8.4%; in assay [2], 5.55%; in assay [3], -1.7%; in assay [4] it was -3.25%; in assay [5], 13.8%; in assay [6], -18.6%.
For the molecule `O=C1C2=C(Nc3cc([N+](=O)[O-])ccc3N2)OC1c1ccc(Cl)cc1Cl` (stereo unspecified), the growth inhibition in assay [1] was -2.35%; in assay [2], 23.4%; in assay [3], 5.2%; in assay [4] it was 10.7%; in assay [5], -7%; in assay [6] it was 13.2%.
On to `Cc1cc2c(C)nn(Cc3ccc(Cl)cc3)c2c(C#N)c1C`, for which the growth inhibition in assay [1] was 25.4%; in assay [2] it was -8.85%; in assay [3], 15.6%; in assay [4], 2.85%; in assay [5], 22.1%; in assay [6], 18.9%.
With `CCOc1ccccc1/C=N/NS(=O)(=O)c1ccc([N+](=O)[O-])cc1`, the growth inhibition in assay [1] was -19.2%; in assay [2], -23.1%; in assay [3], 2.55%; in assay [4] it was -18.6%; in assay [5], 12.9%; in assay [6] it was -14.2%.
On to `CC(=O)CC(=O)NCc1cccc(C)n1`, for which the growth inhibition was 38.1% in assay [1]; 24.6% in assay [2]; 28.6% in assay [3]; -8.15% in assay [4]; 20.9% in assay [5]; 24.1% in assay [6].
Regarding `CC(=NC1CCCCC1)c1ccccc1O`, the growth inhibition was 24.4% in assay [1]; -11.1% in assay [2]; -3.35% in assay [3]; -23.9% in assay [4]; 13.6% in assay [5]; 16.8% in assay [6].
For the molecule `COc1cc2c(c(O)c1OC)C(=O)[C@@H]1CCC(=O)N1C2c1ccccc1` (stereo partly specified), the growth inhibition in assay [1] is 19.1%; in assay [2], 2.7%; in assay [3], 19.4%; in assay [4], 13.1%; in assay [5] it was 11.3%; in assay [6] it was -18.4%.
For the molecule `C[C@@H]1O[C@]2(O)[C@@H]3CCCN3S(=O)(=O)CCN2C1=O`, the growth inhibition in assay [1] was 2.1%; in assay [2] it was -21.6%; in assay [3], -16.9%; in assay [4], 17.7%; in assay [5] it was -11.3%; in assay [6] it was -17.1%.
